# In PubChem BioAssay AID1460 (National Center for Advancing Translational Sciences (NCATS), 2008):
# About 5,800 (2.1%) of roughly 270,000 compounds were called active. Another 16% or so got no clear call; they are omitted. Calls follow the shape of the dose curve; as a rule, active = well fitted inhibition curve with a large enough effect; inconclusive = small, poorly fitted or top-dose-only effect; inactive = flat fitted curve, though single readings scatter. The entries come from a sample that favours actives as a whole.
# Target: Microtubule-associated protein tau (Homo sapiens) (UniProt P10636)
# Sequence (P10636 561-689 P618L limits assumed): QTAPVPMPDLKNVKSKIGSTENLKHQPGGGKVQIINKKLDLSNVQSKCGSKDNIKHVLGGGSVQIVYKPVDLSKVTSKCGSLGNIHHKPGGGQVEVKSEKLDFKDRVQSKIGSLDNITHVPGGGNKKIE
# Experiment: qHTS for Inhibitors of Tau Fibril Formation, Thioflavin T Binding; also: nearly all actives have a fitted effect of over 55% in size
# Settings: recombinant tau K18 P301L (four-repeat tau fragment), heparin-induced fibrillization, ThT fluorescence; series mostly up to 57.4 µM; activity, negative = inhibition: at the top concentration
# In short: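 Aggregation was driven by heparin (20 uM final) acting on recombinant tau […] bearing P301L in 100 mM sodium acetate pH 7; fibrils were detected with Thioflavin T.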
# % is scaled to controls: 0 for no effect and ±100 for the full control effect; potency is read from the fitted curve at half-maximal effect.
SMILES,"activity, negative = inhibition",Potency
COc1ccc(NC(=O)CN2CCCN(Cc3ccccc3)S2(=O)=O)cc1,6.18% (inactive),
COc1ccc(Cl)cc1C(=O)NNC(=S)NC1CCCC1,-2.82% (inactive),
CCOC(=O)c1c(NC(C)=O)c2c3c(sc2n1Cc1c(C)cc(C)cc1C)CCCC3,-12.4% (inactive),
O=C(COc1ccccc1)OCc1cc(=O)n2nc(-c3cccs3)sc2n1,-16.6% (inactive),
CC(C)(C)c1ccc(C(=O)Nc2ccc3c(c2)CCCN3C(=O)c2cccs2)cc1,-12.8% (inactive),
COc1cccc(-n2ccn(CC(=O)NCc3ccc(C)cc3)c(=O)c2=O)c1,-2.37% (inactive),
COc1ccc(-c2nc3ccc(C(=O)NCc4ccc(C)cc4)cc3nc2-c2ccc(OC)cc2)cc1,-1.65% (inactive),
Cc1ccc(C(=O)NC(=S)Nc2ccccc2C)cc1,1.33% (inactive),
O=C(CCSCc1cccc(F)c1)NCc1ccccc1,12.1% (inactive),
COc1ccc(-c2csc(N3CCN(Cc4ccc5c(c4)OCO5)CC3)n2)cc1,-12.7% (inactive),
O=C1CN(C(=O)Nc2ccccc2C(F)(F)F)C(c2ccccc2)c2c(sc3c2CCCC3)N1 (centres undefined),-14.6% (inactive),
CC(=O)Nc1cccc(NC(=O)CSc2cn(CC(=O)N3CCCC3)c3ccccc23)c1,-8.02% (inactive),
Cc1cc(/C=C2/C(=N)N3C(=NC2=O)SN=C3S(C)(=O)=O)c(C)n1-c1ccccc1,-16.2% (inactive),
COc1ccc(CN2C(=O)CC(Cc3ccc(C)cc3)C2=O)cc1OC (centres undefined),-2.42% (inactive),
CCS(=O)(=O)N1CCc2cc(C(=O)NCc3ccc(C)cc3)ccc21,6.94% (inactive),
Cc1ccc(NC(=O)Cn2nnc3sc4c(c3c2=O)CCC(C)C4)cc1 (centres undefined),-3.78% (inactive),
COc1ccccc1NC(=O)C1=C(C)NC2=C(C(=O)CCC2)C1c1ccc(C)o1 (centres undefined),-2.96% (inactive),
CCC(C)(C)NC(=O)C1c2ccccc2Oc2ccccc21,-0.856% (inactive),
CCCCOc1ccc(Cn2c(=O)oc3ccc(C)cc32)cc1OC,-3.17% (inactive),
COc1ccc(NC(=O)Nc2cccc(-c3noc(C)n3)c2)cc1,-6.06% (inactive),
COc1ccc(-c2cc(C3CCN(c4ncccc4[N+](=O)[O-])CC3)[nH]n2)cc1,,8.91 µM (active)
CCN(CC)c1cc(NC2CCCCC2)c2c3c(onc13)-c1ccccc1C2=O,,11.2 µM (active)
CCOc1ccc(NC(=O)C2CCN(S(=O)(=O)c3cc(-c4noc(C)n4)ccc3C)CC2)cc1,-3.68% (inactive),
Cc1ccc(C(=O)CC2(O)C(=O)N(CCc3ccccc3)c3ccc(Br)cc32)cc1 (centres undefined),-9.21% (inactive),
O=c1c(O)c(Br)ccc2c(Br)c(O)c(O)c(O)c12,,3.55 µM (active)

SMILES,"activity, negative = inhibition",Potency
O=C(CSc1ccc(/C=N/NC(=O)c2cccc(F)c2)o1)Nc1ccccc1,-17% (inactive),
COc1cc(-c2cc3n(C)c(C)c(CCC(=O)Nc4ccc(F)cc4)c(=O)n3n2)cc(OC)c1OC,-6.9% (inactive),
CCCN(C(=O)Cn1ncc2c([nH]c3ccc(C)cc32)c1=O)c1ccccc1C,-8.01% (inactive),
Cc1noc2ncnc(NCc3ccccc3Cl)c12,-8.51% (inactive),
Cn1nnnc1SCCCNCc1cccc(OCc2ccc(Cl)cc2)c1,-14.2% (inactive),
Cc1ccc(/C=C/C(=O)Nc2cc(S(=O)(=O)N3CCCCCC3)ccc2OCC(F)(F)F)o1,9.07% (inactive),
O=C(CCC1N=C2c3ccccc3N=C(SCc3ccccc3F)N2C1=O)NCCc1ccccc1 (centres undefined),-10.8% (inactive),
COc1ccc(CNC(=O)CSc2nc3ccccc3nc2Cc2ccccc2)cc1,0.19% (inactive),
CC(C)(C)c1ccc(NC(=O)NCc2ccco2)cc1,-6.98% (inactive),
Cc1ccccc1CNC(=O)C1CCCN(S(=O)(=O)N(C)c2ccc(F)cc2)C1 (centres undefined),-7.18% (inactive),
Cc1ccc(C(=O)N2c3ncnn3C3(CCCCC3)[C@@H]3CCCC[C@@H]32)cc1,-7.73% (inactive),
Nc1ccc(Nc2ccccc2)cc1,,15.8 µM (active)
CSc1nc(=O)c2c(n1C)NC(=O)CC2c1ccccc1OC(C)C (centres undefined),5.27% (inactive),
O=C(NNc1c2ccccc2nc2ccccc12)c1cc2ccccc2cc1O,,2 µM (active)
CC1=C/C(=N\S(=O)(=O)c2ccccc2)C(C(C)C)=CC1=O,0.736% (inactive),
CCN(CC)C(=O)CSC(Nc1cccc(F)c1)=C(C#N)C#N,,28.2 µM (active)
CCC(=O)N1N=C(c2ccc(OC)cc2)CC1c1cn(-c2ccccc2)nc1-c1cccs1 (centres undefined),-7.19% (inactive),
Cc1cccn2c(=O)c(/C=C3\SC(=S)N(CC(C)C)C3=O)c(NCCCOC(C)C)nc12,-13.2% (inactive),
CCc1ccc(NC(=O)C2CCCN2S(=O)(=O)c2ccc3nc(-c4ccccc4)[nH]c3c2)cc1 (centres undefined),-0.653% (inactive),
COc1ccc(Cc2nc3ccc(C(=O)NCc4ccc(OC)cc4OC)cc3o2)cc1,-16.5% (inactive),
Cc1ccc(Cl)cc1NC(=O)NC1COc2ccccc2C1 (centres undefined),3.8% (inactive),
Cc1coc2c(O)cc3c(c12)OC1(N2CCCCC2)C(=O)NCCCC31 (centres undefined),,15.8 µM (active)
Cc1ccc(-n2c(C)cc(/C=N/Nc3ccc([N+](=O)[O-])cn3)c2C)c(C)c1,,3.98 µM (active)
CCOC(=O)C1CCCN(S(=O)(=O)c2cc(-c3cc(C)no3)ccc2OC)C1 (centres undefined),-5.37% (inactive),
CN1/C(=C\C(=O)c2cccnc2Cl)C(C)(C)c2ccccc21,-12.7% (inactive),

SMILES,"activity, negative = inhibition",Potency
O=[N+]([O-])c1ccc(N2CCN(c3ccc(O)cc3)CC2)c(Cl)c1,,6.31 µM (active)
COc1ccc2c(c1)C(C)=CC(C)(C)N2C(=O)Nc1ccccc1,,28.2 µM (active)
Cc1ccc(NS(=O)(=O)c2ccc(C)c(NC(=O)COc3ccc4ccccc4c3)c2)c(C)c1,-18.9% (inactive),
O=C(Nc1ccc(N2CCOCC2)cc1)c1ccc(-c2ccccc2[N+](=O)[O-])o1,,2.24 µM (active)
Fc1ccc(CSc2nc(NCc3ccccc3)c3ccccc3n2)cc1,-5.42% (inactive),
O=C(Nc1ccccc1Cl)/C(Cl)=C(\Cl)S(=O)c1ccccc1 (centres undefined),,2.82 µM (active)
O=C(NCc1ccccn1)c1ccc2nc(-c3ccco3)c(-c3ccco3)nc2c1,,12.6 µM (active)
COc1cccc(-n2cc(C(=O)NCc3cccc(Cl)c3)c3ccccc3c2=O)c1,-10.9% (inactive),
CCOc1ccc(N=C2NC(=O)S/C2=C\c2ccc(O)cc2)cc1,,3.55 µM (active)
COc1cc(NC(=O)c2noc3c2CSc2ccccc2-3)cc(OC)c1OC,-11.9% (inactive),
CCOC(=O)c1c(-c2cccc(C)c2)csc1NC(=O)c1c(-c2ccccc2)noc1C,4.1% (inactive),
O=C(Cc1ccc(Br)cc1)N1CCN(c2ccccn2)CC1,3.26% (inactive),
Cc1cccc(C2C3=C(CCCC3=O)N=C3c4ccccc4C(=O)C32)c1 (centres undefined),,14.1 µM (active)
Cc1ccc(-c2csc(NC(=O)c3cnccn3)n2)cc1C,-7.61% (inactive),
COc1ccc(-n2c(SCC(=O)Nc3ccc(Cl)c(C)c3)nc3n[nH]c(C)c3c2=N)cc1,-6.68% (inactive),
Cc1c(NC(=O)CCC2CCCCC2)cc(C(=O)N2CCOCC2)cc1[N+](=O)[O-],-8.07% (inactive),
Cc1ccnc(SCC(N)=O)n1,-5.04% (inactive),
Cc1ccc(C)c(N2CCN(c3ccc4cc(S(=O)(=O)N5CCC(C)CC5)ccc4n3)CC2)c1,0.595% (inactive),
COc1ccccc1Nc1c2c(nc3ccc(NC(=O)/C=C/c4cc(OC)c(OC)c(OC)c4)cc13)CCCC2,,14.1 µM (active)
COc1cc(/C=N\NC(=O)CNC(=O)c2cccc([N+](=O)[O-])c2)ccc1O,-14.4% (inactive),
N#C/C(=C\C1=C(N2CCOCC2)C(=C\c2ccccc2)/CC1)C(=O)Nc1ccccc1F,,3.16 µM (active)
CN1CCN(c2ccc(S(=O)(=O)Nc3ccccc3)cc2[N+](=O)[O-])CC1,-11.2% (inactive),
COc1cc(CNC2CCCC2)c(Br)cc1OCc1ccccc1,2.58% (inactive),
Cc1ccc2c(c1)c1c(c(=O)n(-c3ccccc3)c(=O)n1CC(=O)c1ccc(Cl)cc1)n2C,2.43% (inactive),
Cc1c(-c2cccc(NC(=O)C(C)(C)C)c2)nc2ncccn12,-2.03% (inactive),

SMILES,"activity, negative = inhibition",Potency
CCN1CCN(c2cc(C)c3cc(NC(=O)c4cc(Cl)ccc4OC)ccc3n2)CC1,,14.1 µM (active)
COc1cc(/C=C(\C#N)c2nc3c(s2)CC(C)CC3)ccc1O (centres undefined),,12.6 µM (active)
CCn1c(-c2cc(OC)ccc2OC)csc1=Nc1c(C)n(C)n(-c2ccccc2)c1=O,-0.49% (inactive),
O=[N+]([O-])c1cccc(S(=O)(=O)N2CCCCCC2)c1,-12.3% (inactive),
COC(=O)C1=C(C)NC2=C(C(=O)c3ccccc32)C1c1ccc(-c2ccc(C(=O)O)cc2)o1 (centres undefined),,8.91 µM (active)
CCOC(=O)c1ccccc1C(=O)N1CCOCCOCCOCC1,-6.87% (inactive),
COc1ccc(/C(O)=C2/C(=O)C(=O)N(c3nc(C)c(C)s3)C2c2ccco2)cc1 (centres undefined),-17.4% (inactive),
CCOC(=O)c1cc(-c2ccc(OC)c(S(=O)(=O)Nc3ccc(OC)cc3OC)c2)on1,-17.3% (inactive),
COc1ccc(S(=O)(=O)n2nc(C)c(S(=O)(=O)N3CCCCCC3)c2C)cc1,-5.22% (inactive),
CCCS(=O)(=O)N1CCCC(C(=O)NCc2ccco2)C1 (centres undefined),-1.85% (inactive),
Cc1ccc2[nH]c3c(=O)n(CC(=O)NC(C)C)ncc3c2c1,-3.68% (inactive),
O=C(Nc1ccc(Oc2ccccc2)cc1)C1CCN(S(=O)(=O)c2ccc(Cl)cc2)CC1,-5.75% (inactive),
CCCCNC(=S)NNC(=O)c1cc(C)on1,-2.68% (inactive),
CCCN(CCC)S(=O)(=O)c1ccc(C(=O)Nc2sc3c(c2C(=O)OC)CCN(CC)C3)cc1,-9.25% (inactive),
C(=N/Nc1cc(N2CCOCC2)nc(N2CCOCC2)n1)/c1ccccc1,-7.28% (inactive),
CCOCCCn1c(SCC(=O)Nc2ccc(CC)cc2)nc2ccccc2c1=O,-7.51% (inactive),
CCOC(=O)Cc1csc(NC(=O)Nc2ccccc2)n1,-8.19% (inactive),
COc1ccc2c(c1)C(=C(C#N)C#N)C(=O)N2CCc1ccccc1,,28.2 µM (active)
O=c1c(=O)n(Cc2c(F)cccc2Cl)ccn1Cc1ccccc1,-16.6% (inactive),
COc1ccc(OC)c(-c2noc(N3CCN(c4cc(Cl)ccc4C)CC3)n2)c1,-10.1% (inactive),
Cc1ccc(-c2nc(SCc3ccc(Br)cc3)n3[nH]c(=O)cc3n2)cc1,-2.48% (inactive),
CC(=O)Oc1cccc(N2C(=O)CC(Nc3ccc(N4CCOCC4)cc3)C2=O)c1 (centres undefined),,15.8 µM (active)
Cc1nn(C)c2c1c(C(F)(F)F)cc(=O)n2C(C)C(=O)NCc1ccc(Cl)cc1 (centres undefined),-0.102% (inactive),
Cc1ccc(CCNC(=O)Cn2c(-c3cccs3)cc3cc(F)ccc32)cc1,-0.536% (inactive),
